Reference: the supplement of paper PMC10338343
± gives the standard deviation.

Tested on: EfPiwi piRISC loaded with L1MC piRNA (26 nt)
Test: pre-steady-state target cleavage rate (min^-1); auxiliary factor: 500 nM Ephydatia muelleri Gtsf1; guide: L1MC piRNA 5'p-UAACUAAAUACUAUGCAAGCUGUAGG; MIWI and MILI are mouse PIWI proteins and EfPiwi is from a freshwater sponge; tags in brackets are library labels; higher = faster piRNA-guided slicing of the target
Method: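 Cleave-'n-Seq: a library of target RNAs (target site in constant flanks) at […] was incubated with 1 nM active freshwater sponge Ephydatia fluviatilis Piwi piRISC (synthetic 5'-monophosphorylated piRNA guide) with or without 500 nM EmGtsf1 at 33 °C for 1 min to 16 h. Uncleaved targets were sequenced and the pooled three trials fitted to a burst-and-steady-state model to give the pre-steady-state cleavage rate (min^-1). Sequence is the target site only. Fits with R² ≤ 0 are excluded.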

Row | Sequence | pre-steady-state target cleavage rate
1 | UCCUCCUUCAGCUUGCAUAGUAAUUAGUUA | 0.0731 ± 0.025
2 | UCCUGGAUGACCUUGCAUAGUAUUUAGUUA | 0.0113 ± 0.0049
3 | UCCUGGAUCAGCUCUGCAUAGUAUUUAGUUA | 0.101 ± 0.023
4 | UCCUGGUAGCAGCUUGCAUAGUAUUUAGUUA | 0.0746 ± 0.02
5 | UCCUGGAUCAGCUUGCAAUGUAUUUAGUUA | 0.00462 ± 0.0039
6 | UCCUCCUUGAGCUUGCAUAGUAUUUAGUAA | 0.00719 ± 0.0026
7 | UCCUGGAACAGCUUGCAUAGUAUAUUGUUA | 0.00533 ± 0.0022
8 | UCCUGGAUCAGCUUGCAUAGUAUAAAGUUA | 0.00752 ± 0.0027
9 | UCCUCGAUCAGCUUGCAUAGUAUUUUCAAA | 0.00433 ± 0.0023
10 | UCCUGGAACGCUUGCAUAGUAUUUAGUUA | 0.0259 ± 0.0076
11 | UCCUGGAUGUGCUUGCAUAGUUUUUAGUUA | 0.00538 ± 0.0024
12 | UCCUCCUACAGCUUGCAUACGUAUUUAGUUA | 0.0035 ± 0.0025
13 | UCCUGGAUGUCCUUGCAUAGUAUUUAGUUG [g2:g19:cont:t1G] | 0.00478 ± 0.0018
14 | UCCUGGAUGAGCUUGCACAGUAUUUAGUUA | 0.0152 ± 0.0046
15 | UCCUGGUACAGGUUGCUUAGUAUUUAGUUA | 0.00576 ± 0.003
16 | UCCUCCUACAGCUUGACAUAGUAUUUAGUUA | 0.016 ± 0.0056
17 | UCCUGGAUGAGCUUGCAUAGUAUUUCGUUA | 0.00352 ± 0.0019
18 | UCCUGCUACAGCUUGUAUAGUAUUUAGUUA | 0.029 ± 0.0067
19 | UCCUCCUACAGCUUGCUUAGUUUUUAGUUA | 0.00738 ± 0.0023
20 | UCCUGCUACAGCUAGCAUAGUAUUUAGUUA | 0.0287 ± 0.0081

Row | Sequence | pre-steady-state target cleavage rate
21 | UCCUCCUACAGCUACCAUAGUAUUUAGUUA | 0.00393 ± 0.0021
22 | UCCUGGAACAGCUUGCAUAGUAUUAAGUUA | 0.00549 ± 0.0022
23 | UCCUGGAUGUCGAACCAUUGAAUUUAGUUA | < 0.0001
24 | UCCUGGUACAGCUUGCAUAGUCUUUAGUUA | 0.00738 ± 0.0024
25 | UCCUGGAUGUGGCUUGCAUAGUAUUUAGUUA | 0.0125 ± 0.0049
26 | UCCUCGUACAGCUUGCAUAGUAUUUUCAAA | 0.0038 ± 0.0029
27 | UCCUGGUACAGGCUUGCAUAGUAUUUAGUUA | 0.00759 ± 0.0028
28 | UCCUCCUACAGCUUGCAUAGUAAAAAGUUA | 0.00301 ± 0.0021
29 | UCCUCCUACAGCUUGCAUAGUUUUUACAAA | 0.00552 ± 0.0037
30 | UCCUGGAUCAGCAUGCAUAGUAAUUAGUUA | 0.00437 ± 0.0016
31 | UCCUGGAUGUGGUUGCAUAGUAUAUAGUUA | 0.00747 ± 0.0056
32 | UCCUCCUACAGCUUGCUUAGUAUUUAGUAA | 0.00594 ± 0.0027
33 | UCCUGGUAGUGCUUGCAUAGUAUUUAGUAA | 0.00326 ± 0.0024
34 | UCCUGGAUGUGCUUGCAUAGUAUUUAGUCA | 0.00263 ± 0.0019
35 | UCCUGGUACAGCUAGCUUAGUAUUUAGUUA | 0.00544 ± 0.0027
36 | UCCUGGAUCAGGCUUGCAUAGUAUUUAGUUA | 0.0132 ± 0.0034
37 | UCCUCCUACAGCAUUGCAUAGUAUUUAGUUA | 0.0213 ± 0.0068
38 | UCCUCCUAGAGCUUGCAUAGUAUUAAGUUA | 0.00604 ± 0.0026
39 | UCCUGCUUGAGCUUGCAUAGUAUUUUCAAA | 0.00207 ± 0.0018
40 | UCCUGGAUGAGCUUGCAUAGUAUUUAGAAA | 0.00648 ± 0.0025
